Laboratory results reported in PubChem BioAssay (EPA / NIEHS).
Several values for one entry are separate records, joined by “and”; a condition that tells them apart may be missing. Equal values may be shown once. Results filed as inconclusive are left out. Where a structure was tested more than once in an assay, its records may differ in their call. Activity calls are given as the source filed them. The calls were made as follows, unless noted: active = hit-call score of the fitted dose curve at least 0.9, where 1 is the maximum; inconclusive = response in the unintended direction; inactive = score below 0.9.

How the values were obtained:
[1] = biological target: Cellular tumor antigen p53 (Homo sapiens) (UniProt P04637); assay: TOX21_p53_BLA_p2_ratio: Tox21 HCT-116 p53 Agonism Beta-lactamase Assay, Ratio, Phase 2 (AID 2283592)
Cellular tumor antigen p53 (Homo sapiens), sequence (P04637 whole entry, looked up): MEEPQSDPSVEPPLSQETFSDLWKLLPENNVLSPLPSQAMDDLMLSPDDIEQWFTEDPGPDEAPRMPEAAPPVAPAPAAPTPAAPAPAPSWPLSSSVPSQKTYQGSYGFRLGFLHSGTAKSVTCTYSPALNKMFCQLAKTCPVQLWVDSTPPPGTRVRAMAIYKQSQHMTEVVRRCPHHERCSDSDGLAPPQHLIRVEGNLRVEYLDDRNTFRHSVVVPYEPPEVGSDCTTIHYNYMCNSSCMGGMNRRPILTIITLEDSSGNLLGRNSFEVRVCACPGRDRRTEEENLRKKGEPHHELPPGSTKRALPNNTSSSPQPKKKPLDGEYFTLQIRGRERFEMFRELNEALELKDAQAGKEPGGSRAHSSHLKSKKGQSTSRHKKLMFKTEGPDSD
How it was run: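 Plated HCT116 p53-bla cells (4000/well) received compound after 5 h, then 16 h at 37C/5% CO2. CCF4-AM added, 2 h RT. Ratio of 460 to 530 nm emission taken as the p53 reporter signal.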

[2] = biological target: Cellular tumor antigen p53 (Homo sapiens) (UniProt P04637); assay: TOX21_p53_BLA_p3_ratio: Tox21 HCT-116 p53 Agonism Beta-lactamase Assay, Ratio, Phase 3 (AID 2283596)
How it was run: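 Cells were seeded at 4000/well, rested 5 h at 37C, then dosed with DMSO compound solutions (217-fold dilution) for 16 h. CCF4-AM substrate was loaded for 2 h at room temperature, and the 460/530 nm emission ratio was fitted for gain of signal versus DMSO.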

[3] = TOX21_p53_BLA_p4_viability: Viability Assessment in the Tox21 HCT-116 p53 Agonism Beta-lactamase Assay, Phase 4 (AID 2283597);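 also: hits lower the luminescence signal meaning cytotoxicity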
How it was run: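 Readout: ATP luminescence (CellTiter-Glo), measured 30 min after reagent addition at RT. The reagent followed a 2 h CCF4-AM incubation, and the cells had been exposed to compound for 16 h at 37C.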

[4] = biological target: Cellular tumor antigen p53 (Homo sapiens) (UniProt P04637); assay: TOX21_p53_BLA_p5_ratio: Tox21 HCT-116 p53 Agonism Beta-lactamase Assay, Ratio, Phase 5 (AID 2283599)
How it was run: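 Beta-lactamase reporter ratio (blue 460 nm over green 530 nm, 405 nm excitation) after 2 h CCF4-AM loading, in HCT-116 cells exposed 16 h at 37 C to compounds pinned at 217-fold dilution. Increases relative to DMSO baseline scored.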

[5] = biological target: Cellular tumor antigen p53 (Homo sapiens) (UniProt P04637); assay: TOX21_p53_BLA_p4_ratio: Tox21 HCT-116 p53 Agonism Beta-lactamase Assay, Ratio, Phase 4 (AID 2283601)
How it was run: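 Signal is the blue/green (460nm/530nm) ratio of cleaved versus uncleaved CCF4-AM substrate, read after 2 h substrate loading. Cells were HCT116 carrying the p53-responsive beta-lactamase reporter, dosed 16 h at 37C, 5% CO2; CellTiter-Glo measured in parallel.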

[6] = biological target: Thyroid hormone receptor alpha (Rattus norvegicus) + Thyroid hormone receptor beta (Rattus norvegicus) (UniProt P18113+P63059); assay: TOX21_TR_LUC_GH3_Antagonist_Followup: Tox21 GH3 Thyroid Hormone Receptor Antagonism Luciferase Follow-Up Assay (AID 2283942)
How it was run: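 Loss of T3-driven (1.0 nM final) reporter activity in GH3 cells was read by ONE-Glo luminescence after 24 h incubation at 37C; 15-point compound series spanned 92 uM to 5nM final, 1,500 cells/well.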

[7] = biological target: THRA (gene 7067) (UniProt P10827); assay: TOX21_TRA_COA_Antagonist_Followup_ratio: Tox21 Thyroid Hormone Receptor alpha Antagonism through Coactivator Recruitment Follow-Up Assay, Ratio (AID 2283953)
THRA (gene 7067), sequence (P10827 whole entry, looked up, the tested form may be a part): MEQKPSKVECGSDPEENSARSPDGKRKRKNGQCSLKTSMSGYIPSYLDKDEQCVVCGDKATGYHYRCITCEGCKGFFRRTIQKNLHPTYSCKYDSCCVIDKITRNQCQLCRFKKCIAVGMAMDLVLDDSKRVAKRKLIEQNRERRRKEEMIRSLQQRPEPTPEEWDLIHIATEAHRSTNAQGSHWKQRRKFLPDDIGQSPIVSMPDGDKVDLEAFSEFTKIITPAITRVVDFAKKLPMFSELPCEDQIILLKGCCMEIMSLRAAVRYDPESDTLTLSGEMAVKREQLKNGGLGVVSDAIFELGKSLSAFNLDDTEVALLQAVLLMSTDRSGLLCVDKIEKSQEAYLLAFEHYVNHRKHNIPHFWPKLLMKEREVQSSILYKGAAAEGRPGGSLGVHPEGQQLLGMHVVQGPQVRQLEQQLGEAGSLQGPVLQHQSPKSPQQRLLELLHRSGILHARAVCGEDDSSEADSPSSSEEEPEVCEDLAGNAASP
How it was run: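 GST-TRα LBD 2.5 nM, BSA 0.10%, + cpd; then FITC-SRC-2 peptide 200 nM + Tb-anti-GST Ab 2 nM. TR-FRET ratio 520/495 nm. Norm: DMSO = 0%, T3 = 100%.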

[8] = biological target: THRB (gene 7068) (UniProt P10828); assay: TOX21_TRB_BLA_Antagonist_Followup_ratio: Tox21 Thyroid Hormone Receptor beta Antagonism Beta-lactamase (BLA) Follow-Up Assay, Ratio (AID 2283958)
THRB (gene 7068), sequence (P10828 whole entry, looked up, the tested form may be a part): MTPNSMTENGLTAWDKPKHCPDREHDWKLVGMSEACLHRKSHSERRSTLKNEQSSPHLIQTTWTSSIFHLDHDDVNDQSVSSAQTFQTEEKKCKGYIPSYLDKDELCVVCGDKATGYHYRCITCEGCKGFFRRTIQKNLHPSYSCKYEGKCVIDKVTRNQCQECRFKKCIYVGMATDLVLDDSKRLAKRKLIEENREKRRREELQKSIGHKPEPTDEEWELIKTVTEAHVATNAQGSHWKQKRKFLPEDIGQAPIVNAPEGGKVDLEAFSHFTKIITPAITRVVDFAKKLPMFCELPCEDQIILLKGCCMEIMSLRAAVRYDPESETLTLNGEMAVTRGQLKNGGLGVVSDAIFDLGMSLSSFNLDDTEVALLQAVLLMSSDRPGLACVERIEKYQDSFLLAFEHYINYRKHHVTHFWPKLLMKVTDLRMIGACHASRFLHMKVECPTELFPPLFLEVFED
How it was run: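 Cells were plated and allowed to attach for 5 h, then dosed with compounds in DMSO at 11 concentrations for 18 h at 37C. Beta-lactamase reporter activity was measured via CCF4-AM FRET as the 460:530 nm ratio.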

[9] = biological target: THRB (gene 7068) (UniProt P10828); assay: TOX21_TRB_COA_Antagonist_Followup_ratio: Tox21 Thyroid Hormone Receptor beta Antagonism through Coactivator Recruitment Follow-Up Assay, Ratio (AID 2283967)
How it was run: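 Coactivator recruitment to the GST-tagged TRb ligand-binding domain (5.0 nM) was read as the 520/495 nm TR-FRET ratio, using 200 nM fluorescein SRC-2 peptide and 2 nM terbium anti-GST. Scaled between DMSO and T3 wells; loss of signal fitted.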

[10] = biological target: Retinoic acid receptor RXR-alpha (Homo sapiens) (UniProt P19793); assay: TOX21_TR_RXR_BLA_Antagonist_Followup_ratio: Tox21 Thyroid Hormone Receptor beta Retinoid X Receptor alpha (RXRa) Antagonism Beta-lactamase (BLA) Follow-Up Assay, Ratio (AID 2283972)
Retinoic acid receptor RXR-alpha (Homo sapiens), sequence (P19793 whole entry, looked up): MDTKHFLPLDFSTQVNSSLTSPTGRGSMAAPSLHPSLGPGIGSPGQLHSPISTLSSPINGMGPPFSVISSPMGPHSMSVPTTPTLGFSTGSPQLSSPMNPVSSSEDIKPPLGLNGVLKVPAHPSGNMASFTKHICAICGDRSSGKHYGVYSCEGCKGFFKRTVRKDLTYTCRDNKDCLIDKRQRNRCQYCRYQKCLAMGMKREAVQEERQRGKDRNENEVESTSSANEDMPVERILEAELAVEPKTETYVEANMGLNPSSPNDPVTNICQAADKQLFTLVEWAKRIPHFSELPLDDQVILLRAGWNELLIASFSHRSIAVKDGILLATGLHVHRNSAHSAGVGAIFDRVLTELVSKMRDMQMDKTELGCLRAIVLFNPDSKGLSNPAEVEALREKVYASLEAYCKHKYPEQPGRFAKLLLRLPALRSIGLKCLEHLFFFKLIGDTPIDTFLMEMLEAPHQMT
How it was run: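 HEK293T RXRa-bla, 2% charcoal-stripped FBS medium, 16 h compound exposure at 37C, qHTS 11 conc x3. CCF4 FRET ratio ch2/ch1 (460:530), DMSO = baseline, loss-of-signal fit.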

[11] = TOX21_p53_BLA_p5_viability: Viability Assessment in the Tox21 HCT-116 p53 Agonism Beta-lactamase Assay, Phase 5 (AID 2283600)
How it was run: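 Workflow: seed 4000 cells per well, wait 5 h, add compounds (DMSO, 217-fold dilution), incubate 16 h, load CCF4-AM 2 h, add CellTiter-Glo, read luminescence after 30 min.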

[12] = TOX21_p53_BLA_p3_viability: Viability Assessment in the Tox21 HCT-116 p53 Agonism Beta-lactamase Assay, Phase 3 (AID 2283593);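 also: cells exposed to compound for 16 h before reading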
How it was run: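 Cellular ATP was quantified by CellTiter-Glo luminescence, read after 30 min at room temperature. Beforehand, HCT116 cells (4000/well) received compound 5 h post-seeding, 217-fold diluted from DMSO, then incubated 16 h at 37C.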

[13] = TOX21_TRB_BLA_Antagonist_Followup_viability: Viability Assessment in the Tox21 Thyroid Hormone Receptor beta Antagonism Beta-lactamase (BLA) Follow-Up Assay (AID 2283961)
How it was run: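 TRβ-bla HEK293T (human TRβ LBD fused to GAL4 DBD), 3,000 cells/well, 2% charcoal-stripped FBS, phenol red-free medium; 18 h compound exposure, 37C; CellTiter-Glo 30 min RT; luminescence, loss-of-signal readout.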

[14] = CCTE_Harrill_HTTr_Viability_MCF7: CCTE's 6-hour Cell Viability Assessment for the High-Throughput Transcriptomics (HTTr) Platform, in MCF-7 cells cultured in DMEM + 10% fetal bovine serum, Harrill Lab (AID 2284010; active = hit-call score of the fitted dose curve at least 0.9, where 1 is the maximum; inactive = score below 0.9)
How it was run: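 Read-out is propidium iodide gain of signal by high-content imaging, reflecting membrane integrity loss. Measurements are taken 6 h after dosing, eight concentrations per chemical, with DMSO serving as baseline for bidirectional curve fitting.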

[15] = CCTE_Harrill_HTTr_Apoptosis_MCF7: CCTE's 6-hour Apoptosis Assessment for the High-Throughput Transcriptomics (HTTr) Platform, in MCF-7 cells cultured in DMEM + 10% fetal bovine serum, Harrill Lab (AID 2284011; active = hit-call score of the fitted dose curve at least 0.9, where 1 is the maximum; inactive = score below 0.9)
How it was run: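 MCF-7 (DMEM + 10% FBS), 384-well; 8-pt dilution series, 6 h chemical exposure; caspase-3/7 activation via CellEvent Caspase 3/7 Green, HCI; bidirectional fit vs DMSO.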

[16] = CCTE_Harrill_HTTr_CellCount_MCF7: CCTE's Cell Proliferation Assessment for the High-Throughput Transcriptomics (HTTr) Platform, Harrill Lab (AID 2284012);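 also: cells exposed to compound for six hours; intended direction is loss of nuclei count meaning fewer cells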
How it was run: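 Cell count served as viability reporter: loss of Hoechst-stained nuclei, counted by high content imaging, marks decreased growth or survival. Exposure was 6 h in MCF-7 cells across eight concentrations, with DMSO as baseline.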

Measured: AC50

COc1cc([C@@H]2c3cc4c(cc3[C@H](O)[C@H]3COC(=O)[C@H]23)OCO4)cc(OC)c1OC
active: [8] 27.3 nM
inactive: [1] | [2] | [3] | [4] | [5] | [6] | [7] | [9] | [10]

CC(=O)O[C@@H]1C(=O)O[C@@H]2[C@H]1OC(=O)[C@@H]2OC(C)=O
active: [4] 36.7 µM
inactive: [1] | [2] | [3] | [11] | [5]

O=C(NCCN1CCOCC1)c1ccc(Cl)cc1
inactive: [1] | [2] | [3] | [4] | [11] | [5]

CCn1cc(C(=O)O)c(=O)c2cc(F)c(N3CCNCC3)cc21
inactive: [1] | [2] | [3] | [4] | [5]

CC(C)CCCC(C)N (configuration not stated)
inactive: [12] | [3] | [4] | [11] | [5]

CCOC(=O)OCC/C(SC(=O)OCC)=C(\C)N(C=O)Cc1cnc(C)nc1N
inactive: [12] | [3] | [11]

CCCCNCCCC
inactive: [1] | [2] | [3] | [4] | [11]

Nc1ccc2cc3ccc(N)cc3nc2c1
active: [1] 968 nM and 3.15 µM | [2] 2.62 µM and 5.87 µM | [4] 2.96 µM and 4.81 µM | [5] 1.64 µM and 3.71 µM | [6] 13.1 µM | [8] 32.4 µM and 28.8 µM | [13] 19.5 µM | [10] 17.5 µM and 7.59 µM
inactive: [13]

CN(C)CCN(Cc1cccs1)c1ccccn1
inactive: [1] | [2] | [4] | [5]

Cc1cnc(C(=O)NCCc2ccc(S(=O)(=O)NC(=O)NC3CCCCC3)cc2)cn1
inactive: [1] | [2] | [3] | [4] | [11] | [5] | [14] | [15] | [16]

C[C@@H]1O[C@@H](OC[C@H]2O[C@@H](Oc3c(-c4ccc(O)c(O)c4)oc4cc(O)cc(O)c4c3=O)[C@H](O)[C@@H](O)[C@@H]2O)[C@H](O)[C@H](O)[C@H]1O
inactive: [1] | [3] | [4] | [11] | [5]
